Data as given in PubChem BioAssay.
Active and inactive are the calls of the source.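 The calls were made as follows, unless noted: active = GFP response above 150% of the DMSO level; inconclusive = fewer than 70 events counted for a yeast strain; inactive = the rest.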

How the values were obtained:
[1] = RPL19A-GFP modulators, yeast TOR pathway, confirmation, cell-based, S. cerevisiae, flow cytometry, cherry picks, mother/daughter gates (AID 2270;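 active = GFP response below 50% of the DMSO control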); settings: S. cerevisiae RPL19A-GFP strain, 3 h, at 10 µM, stronger effect = lower value, 100 = same GFP as DMSO wells
[2] = LAP4-GFP expression modulators in yeast, confirmation, cell-based, cherry picks, flow cytometry, mother/daughter gates (AID 2271;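 active = GFP response above 150% of the DMSO control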;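 also: ratio of sample to DMSO plate mean so 100% equals DMSO level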); settings: S. cerevisiae LAP4-GFP strain, 3 h, at 10 µM, stronger effect = higher value, 100 means same as DMSO control
[3] = modulators of MEP2-GFP levels in yeast, confirmation, S. cerevisiae, flow cytometry GFP, cherry picks (AID 2272;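 active = GFP response above 150% of the DMSO control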;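 also: ratio of well signal to plate DMSO mean so 100% equals DMSO level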); settings: S. cerevisiae MEP2-GFP strain, 3 h, at 10 µM, stronger effect = higher value
[4] = AGP1-GFP expression modulators, hit retest, confirmation, cell-based, flow cytometry, S. cerevisiae, cherry picks (AID 2273);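 also: median GFP channel fluorescence over the whole cell population gate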; settings: S. cerevisiae AGP1-GFP strain, 3 h, at 10 µM
[5] = modulators of CIT2-GFP expression in yeast, confirmation, S. cerevisiae, GFP fusion, cherry picks, mother/daughter gates (AID 2274); settings: S. cerevisiae CIT2-GFP strain, flow cytometry, 3 h, at 10 µM, stronger effect = higher value
[6] = inhibitors of CD8+ T cell-vesicle binding, pilot screen, LFA-1/ICAM-1 modulator project, MLPCN validation set, flow cytometry (AID 2523;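 active = response below a set limit, under 55% cells CD8-positive and vesicle-bound, and CD8 cells' 90th-percentile brightness under 279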;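 as to vesicle binding response: mean PE anti-B7-1 fluorescence of CD8+ cells relative to row control; 100% = QL9-loaded vesicles with DMSO vehicle in the same plate row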); settings: 2C mouse CD8+ T cells, at 7 µM, stronger effect = lower value; double positive events: measured here: CD8+/vesicle+ event percentage
[7] = molecular target: Integrin beta-1 (Homo sapiens) + Integrin alpha-4 (Homo sapiens) (UniProt P13612+P05556); assay: inhibition of HUTS-21 binding to VLA-4, pilot screen, VLA-4 allosteric modulator project, U937 cells, HUTS-21 mAb, flow cytometry, validation set (AID 2674;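 active = inhibition above 50%, about 3 SD of the validation set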;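 also: antibody binding induced by the VLA-4 ligand LDV present at three times its Kd; 0% = LDV ligand with antibody and no compound and 100% = antibody without LDV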); settings: HUTS-21 LIBS mAb binding, at 6.7 µM, stronger effect = higher value, binding induced by LDV ligand
Integrin beta-1 (Homo sapiens) + Integrin alpha-4 (Homo sapiens), sequence (P05556 whole entry, looked up): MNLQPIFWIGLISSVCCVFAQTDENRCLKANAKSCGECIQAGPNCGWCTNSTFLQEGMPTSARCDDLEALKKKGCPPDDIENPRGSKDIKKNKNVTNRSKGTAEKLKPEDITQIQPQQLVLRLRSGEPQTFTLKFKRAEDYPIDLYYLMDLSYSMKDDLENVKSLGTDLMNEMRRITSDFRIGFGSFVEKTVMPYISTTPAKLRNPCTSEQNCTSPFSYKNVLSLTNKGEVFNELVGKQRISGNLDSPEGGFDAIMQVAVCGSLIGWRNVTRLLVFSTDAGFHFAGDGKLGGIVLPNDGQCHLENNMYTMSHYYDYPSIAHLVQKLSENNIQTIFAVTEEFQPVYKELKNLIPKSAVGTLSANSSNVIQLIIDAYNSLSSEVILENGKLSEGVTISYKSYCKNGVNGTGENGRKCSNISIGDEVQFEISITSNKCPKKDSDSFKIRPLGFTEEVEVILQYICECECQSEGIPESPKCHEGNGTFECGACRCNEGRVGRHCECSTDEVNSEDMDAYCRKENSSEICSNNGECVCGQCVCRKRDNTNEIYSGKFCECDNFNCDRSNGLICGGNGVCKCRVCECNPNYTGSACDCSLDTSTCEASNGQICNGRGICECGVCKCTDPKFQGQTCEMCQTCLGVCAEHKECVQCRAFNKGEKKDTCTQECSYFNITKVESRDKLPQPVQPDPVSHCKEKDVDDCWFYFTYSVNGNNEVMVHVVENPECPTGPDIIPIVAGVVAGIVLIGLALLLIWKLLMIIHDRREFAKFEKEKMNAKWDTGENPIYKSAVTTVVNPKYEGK
Integrin beta-1 (Homo sapiens) + Integrin alpha-4 (Homo sapiens), sequence (P13612 whole entry, looked up): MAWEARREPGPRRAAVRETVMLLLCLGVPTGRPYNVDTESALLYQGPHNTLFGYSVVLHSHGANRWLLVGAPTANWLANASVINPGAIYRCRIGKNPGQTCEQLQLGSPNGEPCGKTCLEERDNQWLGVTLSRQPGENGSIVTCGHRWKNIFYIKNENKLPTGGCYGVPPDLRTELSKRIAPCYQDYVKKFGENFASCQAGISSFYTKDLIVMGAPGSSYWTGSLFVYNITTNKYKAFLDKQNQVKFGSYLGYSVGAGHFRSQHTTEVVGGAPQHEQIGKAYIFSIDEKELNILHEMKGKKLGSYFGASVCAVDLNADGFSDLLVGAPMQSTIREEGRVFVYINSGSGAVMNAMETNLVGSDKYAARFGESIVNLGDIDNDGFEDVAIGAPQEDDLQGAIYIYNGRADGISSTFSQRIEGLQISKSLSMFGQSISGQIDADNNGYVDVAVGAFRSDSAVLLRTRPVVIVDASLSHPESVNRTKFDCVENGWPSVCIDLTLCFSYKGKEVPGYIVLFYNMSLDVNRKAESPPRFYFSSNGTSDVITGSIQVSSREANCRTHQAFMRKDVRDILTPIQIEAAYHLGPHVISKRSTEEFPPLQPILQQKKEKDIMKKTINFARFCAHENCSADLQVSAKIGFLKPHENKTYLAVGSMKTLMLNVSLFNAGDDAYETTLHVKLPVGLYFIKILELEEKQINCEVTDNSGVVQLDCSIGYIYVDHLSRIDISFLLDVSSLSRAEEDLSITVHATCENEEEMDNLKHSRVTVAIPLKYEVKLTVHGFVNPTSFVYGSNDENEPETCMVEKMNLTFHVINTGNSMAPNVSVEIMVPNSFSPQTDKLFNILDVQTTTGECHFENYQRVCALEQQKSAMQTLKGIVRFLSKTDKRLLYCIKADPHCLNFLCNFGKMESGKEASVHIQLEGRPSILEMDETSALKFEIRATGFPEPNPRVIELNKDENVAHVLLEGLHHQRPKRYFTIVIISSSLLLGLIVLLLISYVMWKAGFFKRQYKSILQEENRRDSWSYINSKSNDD

[8] = superoxide lowering in aged yeast cells, pilot screen, validation compound set (AID 2706;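 active = superoxide response below 65% of plate, a cut near 3 SD across the whole screen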;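 also: yeast exposed to compound for one week at 30 degrees C before staining; 100% = mean of all compound wells on the same plate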); settings: S. cerevisiae aging, superoxide DHE fluorescence; at 10 µM, stronger effect = lower value
[9] = molecular target: Beta-adrenergic receptor kinase 1 (Homo sapiens) (UniProt P25098); assay: GRK2 binders displacing RNA aptamer, biochemical, validation, human GRK2, bead flow cytometry (AID 488806;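 active = aptamer binding inhibition above 30%, about 3 SD of noise from non-fluorescent compounds; inactive = inhibition at or below 30%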); settings: bead-bound GRK2, FAM-aptamer displacement, at 10 µM, stronger effect = higher value
Beta-adrenergic receptor kinase 1 (Homo sapiens), sequence (P25098 whole entry, looked up): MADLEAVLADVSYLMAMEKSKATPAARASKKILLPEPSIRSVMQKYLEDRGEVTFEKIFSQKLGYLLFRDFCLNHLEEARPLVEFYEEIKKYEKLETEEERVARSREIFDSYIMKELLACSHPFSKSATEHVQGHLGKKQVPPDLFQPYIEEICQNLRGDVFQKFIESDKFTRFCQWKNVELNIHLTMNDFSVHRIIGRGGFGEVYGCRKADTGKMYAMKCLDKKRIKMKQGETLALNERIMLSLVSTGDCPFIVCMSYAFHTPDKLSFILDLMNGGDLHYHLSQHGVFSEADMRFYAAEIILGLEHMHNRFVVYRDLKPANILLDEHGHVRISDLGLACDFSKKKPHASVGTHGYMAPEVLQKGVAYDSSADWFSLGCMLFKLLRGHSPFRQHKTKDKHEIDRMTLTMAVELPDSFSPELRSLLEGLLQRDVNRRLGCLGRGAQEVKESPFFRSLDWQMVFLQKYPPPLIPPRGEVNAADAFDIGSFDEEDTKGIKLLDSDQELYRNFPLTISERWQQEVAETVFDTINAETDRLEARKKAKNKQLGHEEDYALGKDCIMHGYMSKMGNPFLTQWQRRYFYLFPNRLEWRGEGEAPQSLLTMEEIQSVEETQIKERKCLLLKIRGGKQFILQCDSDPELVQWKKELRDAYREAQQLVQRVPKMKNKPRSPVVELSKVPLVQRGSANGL

[10] = molecular target: Beta-2 adrenergic receptor (Homo sapiens) (UniProt P07550); assay: beta2AR agonists driving receptor internalization, pilot screen, cell-based, FAP fluorogen, flow cytometry, validation set (AID 504459;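 active = percent response above 42, roughly 3 SD of non-fluorescent test compounds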;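 also: agonist-driven loss of surface beta2AR via internalization measured by FAP dye flow cytometry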); settings: Am2.2-beta2AR cells, FAP surface receptor flow cytometry; at 10 µM; stronger effect = higher value
Beta-2 adrenergic receptor (Homo sapiens), sequence (P07550 whole entry, looked up): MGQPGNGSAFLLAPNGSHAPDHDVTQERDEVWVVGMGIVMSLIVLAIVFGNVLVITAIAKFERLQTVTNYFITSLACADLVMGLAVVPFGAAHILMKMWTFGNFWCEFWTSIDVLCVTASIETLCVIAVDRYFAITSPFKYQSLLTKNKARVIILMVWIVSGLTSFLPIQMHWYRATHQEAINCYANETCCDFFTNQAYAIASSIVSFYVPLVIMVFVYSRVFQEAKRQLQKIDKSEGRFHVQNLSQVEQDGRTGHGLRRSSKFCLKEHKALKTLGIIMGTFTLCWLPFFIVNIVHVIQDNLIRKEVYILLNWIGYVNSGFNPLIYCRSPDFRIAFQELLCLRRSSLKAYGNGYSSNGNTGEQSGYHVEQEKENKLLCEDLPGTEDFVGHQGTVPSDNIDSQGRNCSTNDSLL

[11] = molecular target: AP-2 complex subunit beta (Homo sapiens) (UniProt P63010); assay: inhibitors of arrestin peptide binding to AP2, pilot screen, biochemical, validation set, GST-AP2 beads, flow cytometry (AID 504541;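 active = inhibition above 54%, about 3 SD of non-fluorescent compounds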;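 also: AP2 carries R879A mutation and is captured from E. coli lysate; bead-bound FITC arrestin peptide fluorescence measuring arrestin peptide binding to AP2; 0% = DMSO wells and 100% = excess unlabeled arrestin peptide control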); settings: FITC arrestin peptide, at 10 µM, stronger effect = higher value, AP2 beta2 appendage fragment, R879A mutant
AP-2 complex subunit beta (Homo sapiens), sequence (P63010 whole entry, looked up, the tested form may be a part, one chain of several): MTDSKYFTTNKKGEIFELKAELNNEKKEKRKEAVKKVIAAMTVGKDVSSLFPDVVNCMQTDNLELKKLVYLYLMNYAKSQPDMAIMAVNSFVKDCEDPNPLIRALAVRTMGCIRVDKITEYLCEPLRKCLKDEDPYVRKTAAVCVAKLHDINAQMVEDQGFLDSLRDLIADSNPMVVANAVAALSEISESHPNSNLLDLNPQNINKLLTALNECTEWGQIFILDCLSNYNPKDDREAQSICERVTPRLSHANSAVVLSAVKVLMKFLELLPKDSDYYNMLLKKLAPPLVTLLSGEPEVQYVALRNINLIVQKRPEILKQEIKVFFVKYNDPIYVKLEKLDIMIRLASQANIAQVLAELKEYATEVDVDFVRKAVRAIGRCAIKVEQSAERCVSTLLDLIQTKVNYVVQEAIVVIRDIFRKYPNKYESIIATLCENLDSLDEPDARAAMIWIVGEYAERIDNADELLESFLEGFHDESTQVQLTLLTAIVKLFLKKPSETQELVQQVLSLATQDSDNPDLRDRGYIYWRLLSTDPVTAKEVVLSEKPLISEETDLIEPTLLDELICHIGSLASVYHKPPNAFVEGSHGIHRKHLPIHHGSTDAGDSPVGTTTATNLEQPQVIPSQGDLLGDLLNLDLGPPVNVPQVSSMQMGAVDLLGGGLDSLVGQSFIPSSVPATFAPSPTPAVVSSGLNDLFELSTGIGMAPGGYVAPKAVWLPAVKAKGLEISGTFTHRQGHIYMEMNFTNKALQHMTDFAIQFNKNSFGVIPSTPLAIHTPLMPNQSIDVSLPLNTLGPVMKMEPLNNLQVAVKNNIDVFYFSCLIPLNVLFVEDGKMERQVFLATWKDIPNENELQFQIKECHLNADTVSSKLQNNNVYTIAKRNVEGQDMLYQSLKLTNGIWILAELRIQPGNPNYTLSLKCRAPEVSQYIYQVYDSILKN

[12] = yeast V-ATPase proton transport modulators, S. cerevisiae, pHLuorin, HTS validation (AID 504600; in the data active = response above about 15%;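 also: plate controls were DMSO for no effect and reference compound for full effect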); settings: S. cerevisiae pHLuorin cytosolic pH, at 10 µM, stronger effect = higher value
[13] = tested on: anti-desmoglein-3 scFv antibody binding to human DSG3; assay: inhibitors of anti-DSG3 scFv binding to DSG3, pilot screen, biochemical, validation compound set, bead-based, flow cytometry (AID 588368;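 active = binding below the plate cutoff, the plate median minus 3 SD, with a reading above zero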;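 also: signal is the median channel fluorescence of bead-bound GFP antibody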); settings: Protein G beads, DSG3-Fc, scFv-GFP binding, at 10 µM, stronger effect = lower value
[14] = inhibitors of fungal efflux pumps CDR1, CDR2, MDR1, pilot screen, validation compound set, multiplex, phenotypic (AID 588506;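 active = efflux inhibition above 0.42, the validation set average plus 4 SD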;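 also: Nile Red retained in cells so higher fluorescence means more efflux inhibition; 0 = negative control wells and 1 = enniatin B 25 µM full block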); settings: S. cerevisiae pump-expressing triplex, Nile Red efflux flow cytometry; at 10 µM; stronger effect = higher value; the pumps come from Candida albicans
[15] = molecular target: ATP-binding cassette sub-family B member 6 (Homo sapiens) (UniProt Q9NP58); assay: ABCB6 transporter inhibitors, pilot screen, K562-ABCB6 cells, flow cytometry, validation set (AID 588550;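 active = inhibition above the screen-wide mean plus 3 SD, about 51%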;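 also: 0% = DMSO wells and 100% = benzethonium chloride 70 µM positive control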); settings: K562-ABCB6 porphyrin accumulation, 1 h, at 10 µM, stronger effect = higher value
ATP-binding cassette sub-family B member 6 (Homo sapiens), sequence (Q9NP58 whole entry, looked up): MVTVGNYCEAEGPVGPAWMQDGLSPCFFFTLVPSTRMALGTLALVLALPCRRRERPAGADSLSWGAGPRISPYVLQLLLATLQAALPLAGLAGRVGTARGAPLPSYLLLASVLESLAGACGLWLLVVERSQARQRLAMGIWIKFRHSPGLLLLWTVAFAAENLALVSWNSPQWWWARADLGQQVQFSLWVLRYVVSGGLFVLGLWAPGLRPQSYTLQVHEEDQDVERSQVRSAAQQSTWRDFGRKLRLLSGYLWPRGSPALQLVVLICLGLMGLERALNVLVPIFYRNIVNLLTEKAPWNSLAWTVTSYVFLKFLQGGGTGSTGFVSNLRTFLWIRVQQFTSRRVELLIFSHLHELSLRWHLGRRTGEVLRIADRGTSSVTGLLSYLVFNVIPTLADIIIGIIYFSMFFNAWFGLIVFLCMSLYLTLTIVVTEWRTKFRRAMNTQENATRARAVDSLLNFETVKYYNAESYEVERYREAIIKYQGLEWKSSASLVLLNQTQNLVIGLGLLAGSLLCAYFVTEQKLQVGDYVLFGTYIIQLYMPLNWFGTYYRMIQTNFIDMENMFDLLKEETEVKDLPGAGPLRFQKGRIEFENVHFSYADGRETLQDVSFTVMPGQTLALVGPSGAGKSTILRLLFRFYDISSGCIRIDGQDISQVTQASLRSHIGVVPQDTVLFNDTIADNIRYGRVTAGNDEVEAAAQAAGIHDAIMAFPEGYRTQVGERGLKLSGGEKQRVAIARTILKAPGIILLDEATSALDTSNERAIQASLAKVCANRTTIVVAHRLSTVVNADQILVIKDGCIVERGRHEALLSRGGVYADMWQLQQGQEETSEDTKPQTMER

[16] = promoters of myeloid differentiation in arrested cells, primary screen, cell-based, GFP/MAC1 double positive, flow cytometry, validation set (AID 588685;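 active = differentiation response of at least 50%, scaled between solvent and reference control, from cells with both markers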;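 also: compound exposure lasts four days before antibody staining and flow analysis; 0% = DMSO wells and 100% = 5 µM fulvestrant positive control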); settings: ER-HoxA9 marrow cells, stronger effect = higher value, normalized: vehicle 0, fulvestrant 100
[17] = measured here: daughter cell gate
[18] = measured here: mother cell gate
[19] = measured here: daughter cell gate response
[20] = measured here: mother cell gate response

Cc1ccc(/C=C/c2ccc(N(C)C)cc2)[n+](C)c1
GFP response vs DMSO [1]: 101% (inactive)
GFP response vs DMSO [1, 17]: 94.2%
GFP response vs DMSO [1, 18]: 93.8%
GFP response relative to DMSO [2]: 119% (inactive)
GFP response vs DMSO [3]: 133% (inactive)
GFP response, % of DMSO [4]: 103% (inactive)
GFP response, % of DMSO [5]: 121% (inactive)
GFP response, % of DMSO [5, 17]: 121%
GFP response, % of DMSO [5, 18]: 110%

CCc1ccc(C2CC(c3ccco3)=NN2S(C)(=O)=O)cc1 (centres undefined)
GFP response vs DMSO [1]: 108% (inactive)
GFP response vs DMSO [1, 17]: 108%
GFP response vs DMSO [1, 18]: 101%
GFP response relative to DMSO [2]: 131% (inactive)
GFP response vs DMSO [3]: 180% (active)
GFP response, % of DMSO [4]: 108% (inactive)
GFP response, % of DMSO [5]: 188% (active)

Oc1ccc(COCc2ccccc2)c2cccnc12
GFP response vs DMSO [1]: 98% (inactive)
GFP response vs DMSO [1, 18]: 93.8%
GFP response relative to DMSO [2]: 149% (inactive)
GFP response relative to DMSO [2, 19]: 138%
GFP response relative to DMSO [2, 20]: 152%
GFP response vs DMSO [3]: 114% (inactive)
GFP response, % of DMSO [4]: 98.6% (inactive)
GFP response, % of DMSO [5]: 95.8% (inactive)
GFP response, % of DMSO [5, 17]: 101%
GFP response, % of DMSO [5, 18]: 91.5%
double positive events [6]: 65.9%
vesicle binding response [6]: 129% (inactive)
inhibition [7]: -0.43% (inactive)
superoxide response (% of plate) [8]: 75.4% (inactive)
aptamer binding inhibition [9]: 0% (inactive)
response [10]: -7.8% (inactive)
inhibition [11]: -1% (inactive)
response [12]: 2.93% (inactive)
binding (% of control) [13]: 101% (inactive)
efflux inhibition (fraction of control) [14]: 0.12 (inactive)
inhibition [15]: 1% (inactive)
differentiation response [16]: 40.8% (inactive)

COc1ccc(C2C3=C(CCCC3=O)N(CC(=O)O)C3=C2C(=O)CCC3)cc1Cl
GFP response vs DMSO [1]: 102% (inactive)
GFP response vs DMSO [1, 17]: 99%
GFP response vs DMSO [1, 18]: 98.5%
GFP response relative to DMSO [2]: 93.8% (inactive)
GFP response vs DMSO [3]: 100% (inactive)
GFP response, % of DMSO [4]: 104% (inactive)
GFP response, % of DMSO [5]: 111% (inactive)
GFP response, % of DMSO [5, 17]: 111%
GFP response, % of DMSO [5, 18]: 111%

CCC(=O)Nc1ccc(NC(=O)c2cc3ccccc3o2)c(OC)c1
GFP response vs DMSO [1]: 100% (inactive)
GFP response relative to DMSO [2]: 94.4% (inactive)
GFP response relative to DMSO [2, 19]: 95.9%
GFP response relative to DMSO [2, 20]: 96.2%
GFP response vs DMSO [3]: 101% (inactive)
GFP response, % of DMSO [4]: 100% (inactive)
GFP response, % of DMSO [5]: 94.4% (inactive)
GFP response, % of DMSO [5, 17]: 95.6%
GFP response, % of DMSO [5, 18]: 88.2%

CCCc1nn(C)c2c1C(c1cccnc1)C(C#N)=C(N)O2 (centres undefined)
GFP response vs DMSO [1]: 101% (inactive)
GFP response vs DMSO [1, 17]: 106%
GFP response relative to DMSO [2]: 97.4% (inactive)
GFP response vs DMSO [3]: 97.8% (inactive)
GFP response, % of DMSO [4]: 98.3% (inactive)
GFP response, % of DMSO [5]: 111% (inactive)

COc1ccccc1-c1noc(-c2cccnc2)n1
GFP response vs DMSO [1]: 95.3% (inactive)
GFP response vs DMSO [1, 17]: 93%
GFP response vs DMSO [1, 18]: 95.4%
GFP response relative to DMSO [2]: 97.7% (inactive)
GFP response vs DMSO [3]: 108% (inactive)
GFP response, % of DMSO [4]: 96.6% (inactive)
GFP response, % of DMSO [5]: 95.8% (inactive)
GFP response, % of DMSO [5, 17]: 88.7%
GFP response, % of DMSO [5, 18]: 82.6%

CN(C)c1ccc(/C=C/c2ccc3ccccc3[n+]2C)cc1
GFP response vs DMSO [1]: 95.3% (inactive)
GFP response vs DMSO [1, 17]: 90%
GFP response vs DMSO [1, 18]: 88.7%
GFP response relative to DMSO [2]: 98.7% (inactive)
GFP response vs DMSO [3]: 107% (inactive)
GFP response, % of DMSO [4]: 89.5% (inactive)
GFP response, % of DMSO [5]: 107% (inactive)
GFP response, % of DMSO [5, 18]: 95.5%
